According to PubChem BioAssay (NCATS):
Unmarked numbers belong to inactive results. Results filed as inconclusive are left out. Entries that show only a call come without a potency. Calls of active or inactive are those of the source. Calls come from the whole dose curve; as a rule, active = well fitted curve in the direction sought with a large enough effect; inconclusive = small, poorly fitted or top-dose-only effect, or another doubt; inactive = no such curve, though single readings can be large; an effect the other way counts as inactive or inconclusive.

Legend:
[1] = molecular target: Glutathione peroxidase 1 (Homo sapiens) (UniProt P07203); experiment: Primary qHTS Assay for Inhibitors of Recombinant Selenoprotein Glutathione Peroxidase 1 (GPX1) (AID 1845191); note: nearly all actives have a fitted effect of over 65% in size
Chain of Glutathione peroxidase 1 (Homo sapiens) (P07203 whole entry, looked up): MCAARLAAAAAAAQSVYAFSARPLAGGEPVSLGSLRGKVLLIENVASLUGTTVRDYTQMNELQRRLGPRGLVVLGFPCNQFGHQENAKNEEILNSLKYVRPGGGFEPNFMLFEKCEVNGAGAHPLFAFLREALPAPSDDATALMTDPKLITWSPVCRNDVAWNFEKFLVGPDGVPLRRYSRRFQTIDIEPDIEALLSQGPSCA
In short: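 Recombinant GPX1 (10 nM final) was preincubated with compound for 30 min at room temperature, then reacted with 1 mM GSH, 0.5 mM CHP, 0.5 mM NADPH and 100 nM glutathione reductase; NADPH fluorescence (340/450 nm) was read at 0 and 15 min.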

[2] = molecular target: Phospholipid hydroperoxide glutathione peroxidase GPX4 (Homo sapiens) (UniProt P36969); experiment: Primary qHTS Assay for Inhibitors of Recombinant Selenoprotein Glutathione Peroxidase 4 (GPX4) (AID 1845192); note: nearly all actives have a fitted effect of over 65% in size; for activity change, negative = inhibition: series mostly up to about 50 µM
Chain of Phospholipid hydroperoxide glutathione peroxidase GPX4 (Homo sapiens) (P36969 whole entry, looked up): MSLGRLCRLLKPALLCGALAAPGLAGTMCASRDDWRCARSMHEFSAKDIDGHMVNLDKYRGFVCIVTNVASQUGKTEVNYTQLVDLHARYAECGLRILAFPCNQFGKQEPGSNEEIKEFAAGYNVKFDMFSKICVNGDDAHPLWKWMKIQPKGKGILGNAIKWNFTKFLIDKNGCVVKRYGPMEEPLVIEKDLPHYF
In short: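 GR-coupled readout: 100 nM GR, 1 mM GSH, 0.5 mM NADPH; NADPH fluorescence (ex 340/em 450 nm) read at t=0 and after 15 min RT. GPX4 200 nM, preincubated 30 min with compound; substrate 0.5 mM CHP.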

[3] = molecular target: Luciferin 4-monooxygenase (Photinus pyralis) (UniProt P08659); experiment: Primary firefly luciferase (FLuc) qHTS assay for identification of artifact compounds. (AID 1845220); note: nearly all actives have a fitted effect of over 60% in size; note: potency is the fitted concentration of half-maximal effect; for activity change, negative = inhibition: series mostly up to about 54 µM
In short: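 qHTS, 15 min compound preincubation with substrate (10 uM luciferin, 10 uM ATP) at RT, then 10 nM FLuc; 5 min; luminescence; % inhibition vs no-enzyme/DMSO controls, 4-parameter Hill fit.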

[4] = Primary fluorescence-based thiol-reactive (MSTI) qHTS assay for identification of artifact compounds. (AID 1845221); note: nearly all actives have a fitted effect of over 65% in size; note: potency is the fitted concentration of half-maximal effect;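 for activity change, negative = thiol reactive: series mostly up to about 54 µM; thiol-reactive compounds lower the probe fluorescence signal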
In short: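 Curve-fitted percent inhibition (4-parameter Hill) derived from fluorescence, Ex 525/Em 598 nm, scaled with Acetyl-MSTI and MSTI; 1 h incubation at room temperature.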

[5] = tested on: Nanoluciferase (engineered Oplophorus gracilirostris luciferase); experiment: Primary Nanoluciferase (NLuc) qHTS assay for identification of artifact compounds. (AID 1845222); note: series mostly up to about 54 µM
In short: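 Luminescence read-out of secreted NLuc in S16 cell conditioned medium (1:55); compounds tested with 15 min RT preincubation, then Nano-Glo substrate 1:100, 5 min. % inhibition vs no-enzyme and DMSO controls, 4-parameter Hill fit.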

For `COc1c2c(c(C)c3c1C(=O)OC3)OC1(C)CC(O)C34OC(OC)(CC(OC(C)=O)C3(C)C1C2)OC4(C)C` (stereo not given), the Potency [1] was “inactive”, the Potency [2] was “inactive” and the Potency [3] was “inactive”. For the same compound, the Potency [4] was “inactive” and the Potency [5] was “inactive”.
With `CC(=O)OC[C@]12[C@H](OC(C)=O)C(=O)[C@@H]3[C@@H](OC(C)=O)[C@@]14O[C@@]3(C)COC(=O)c1cccnc1[C@@H](C)[C@H](C)C(=O)O[C@@H]([C@H](O)[C@@H]2OC(C)=O)[C@]4(C)O` the Potency [1] was “inactive”, the Potency [2] was “inactive” and the Potency [3] was “inactive”. The Potency [4] was “inactive” and the Potency [5] was “inactive”.
With `CC1(C)CC[C@]2(C(=O)O[C@@H]3O[C@H](CO[C@@H]4O[C@H](CO)[C@@H](O)[C@H](O)[C@H]4O[C@@H]4O[C@H](CO)[C@H](O)[C@H](O)[C@H]4O)[C@@H](O)[C@H](O[C@@H]4O[C@H](CO)[C@@H](O)[C@H](O)[C@H]4O)[C@H]3O)CC[C@]3(C)C(=CCC4[C@@]5(C)CC[C@H](O[C@@H]6OC[C@@H](O)[C@H](O)[C@H]6O)[C@@](C)(C(=O)O)C5CC[C@]43C)[C@@H]2C1` (stereo not given in full) the outcome [1] was “inactive [at 9.52 µM]”, the outcome [2] was “inactive [at 9.73 µM]” and the activity change, negative = inhibition [3] was 3.08% [at 11.6 µM]. For the same compound, the activity change, negative = thiol reactive [4] was 79.6% [at 11.5 µM] and the activity, negative = inhibition [5] was 0.986% [at 11.6 µM].
For `CC(=O)O[C@H]1[C@@H](O)[C@H](O[C@H]2[C@@H]3C=CO[C@@H](O[C@H]4O[C@@H](CO)[C@H](O)[C@@H](O)[C@@H]4O)[C@@H]3[C@@]3(CO)O[C@@H]23)O[C@@H](C)[C@@H]1OC(=O)/C=C/c1ccccc1`, the Potency [1] was “inactive”, the Potency [2] was “inactive” and the Potency [3] was “inactive”. The Potency [4] was 7.93 µM (active) and the Potency [5] was “inactive”.
With `Nc1ncnc2c1ncn2CCNCCCCCO` the Potency [1] was “inactive”, the Potency [2] was “inactive” and the Potency [3] was “inactive”. The Potency [4] was “inactive” and the Potency [5] was “inactive”.
Compound `C[C@@H]1O[C@@H](O[C@H]2[C@H](O)[C@@H](O)[C@H](OC[C@H]3O[C@@H](OC(=O)[C@]45CCC(C)(C)C[C@H]4C4=CCC6[C@@]7(C)CC[C@H](O[C@@H]8OC[C@H](O)[C@H](O[C@@H]9O[C@H](CO)[C@@H](O)[C@H](O)[C@H]9O)[C@H]8O)[C@@](C)(CO)C7CC[C@@]6(C)[C@]4(C)CC5)[C@H](O)[C@@H](O)[C@@H]3O)O[C@@H]2CO)[C@H](O)[C@H](O)[C@H]1O` (stereo not given in full) has an activity, negative = inhibition [1] of -7.31% [at 9.52 µM], an activity change, negative = inhibition [2] of -3.72% [at 9.73 µM] and an activity change, negative = inhibition [3] of 2.93% [at 11.6 µM]. It also gave an activity change, negative = thiol reactive [4] of 205% [at 11.5 µM] and an activity, negative = inhibition [5] of 3.4% [at 11.6 µM].
For `CC(=O)O[C@@H]1[C@@H](O)[C@H](O[C@H]2CC[C@]34C[C@]35CC[C@]3(C)[C@@H]([C@@]6(C)CC[C@@H](C(C)(C)O)O6)[C@@H](O)C[C@@]3(C)[C@@H]5C[C@H](O[C@@H]3O[C@H](CO)[C@@H](O)[C@H](O)[C@H]3O)[C@H]4C2(C)C)OC[C@H]1O`, the Potency [1] was “inactive”, the Potency [2] was “inactive” and the Potency [3] was “inactive”. For the same compound, the Potency [4] was “inactive” and the Potency [5] was “inactive”.
With `C[C@@H]1CC[C@]2(C(=O)O[C@@H]3O[C@H](CO)[C@@H](O)[C@H](O)[C@H]3O)CC[C@]3(C)C(=CCC4[C@@]5(C)C[C@@H](O)[C@H](O)[C@@](C)(C(=O)O[C@H]6[C@H](O)C[C@@]7(C)C(CC[C@]8(C)C7CC=C7[C@H]9[C@](C(=O)O[C@@H]%10O[C@H](CO)[C@@H](O)[C@H](O)[C@H]%10O)(CC[C@@H](C)[C@@]9(C)O)CC[C@]78C)[C@@]6(CO)C(=O)O)C5CC[C@]43C)[C@@H]2[C@]1(C)O` (stereo not given in full) the outcome [1] was “inactive [at 9.52 µM]”, the activity change, negative = inhibition [2] was -0.473% [at 9.73 µM] and the activity change, negative = inhibition [3] was 0.17% [at 11.6 µM]. The activity change, negative = thiol reactive [4] was -3.19% [at 11.5 µM] and the activity, negative = inhibition [5] was -2.05% [at 11.6 µM].
In the case of `COc1ccc([C@@H]2OC[C@H]3[C@@H]2CO[C@@H]3c2ccc(OC3OC(CO)C(O)C(O)C3O)c(OC)c2)cc1OC` (stereo not given in full), the Potency [1] is reported as “inactive”, the Potency [2] is reported as “inactive” and the Potency [3] is reported as “inactive”. For the same compound, the Potency [4] was 8.22 µM (active) and the Potency [5] was “inactive”.
With `COC(=O)C12C(=O)C(C)=C(O)C1(C)C(C)=CC1C3(CO)CCC(O)C(C)(C)C3CCC12C` (stereo not given) the Potency [1] was “inactive”, the Potency [2] was “inactive” and the Potency [3] was “inactive”. For the same compound, the Potency [4] was “inactive” and the Potency [5] was “inactive”.
In the case of `C=CC(C)(C)c1[nH]c2ccccc2c1C[C@@H]1NC(=O)[C@H](Cc2c[nH]c3ccccc23)NC1=O`, the Potency [1] is reported as “inactive”, the Potency [2] is reported as “inactive” and the Potency [3] is reported as “inactive”. The Potency [4] was 2.32 µM (active) and the Potency [5] was “inactive”.
In the case of `COc1cc(N2CCOCC2)ccc1Nc1ncc(Cl)c(Nc2ccccc2NS(C)(=O)=O)n1`, the Potency [1] is reported as “inactive”, the Potency [2] is reported as “inactive” and the Potency [3] is reported as “inactive”. The Potency [4] was 1.34 µM (active) and the Potency [5] was “inactive”.
For `CC1(C)CCC2(C(=O)OC3OC(CO)C(O)C(O)C3O)CCC3(C)C(=CCC4C5(C)CCC(O)C(C)(C(=O)O)C5CCC43C)C2C1O` (stereo not given), the Potency [1] was “inactive”, the Potency [2] was “inactive” and the Potency [3] was “inactive”. The Potency [4] was “inactive” and the Potency [5] was “inactive”.
In the case of `O=C(c1cccc(Cl)c1F)N1CCN(Cc2cccc(Nc3nccs3)n2)CC1`, the Potency [1] is reported as “inactive”, the Potency [2] is reported as “inactive” and the Potency [3] is reported as “inactive”. The Potency [4] was “inactive” and the Potency [5] was “inactive”.
In the case of `Cc1cc(OCc2nc(-c3ccccc3Cl)cs2)ccc1OCC(=O)O`, the Potency [1] is reported as “inactive”, the Potency [2] is reported as “inactive” and the Potency [3] is reported as 9.53 µM (active). The Potency [4] was “inactive” and the Potency [5] was “inactive”.
With `C=CC(=O)Nc1cc(Nc2nccc(-c3c[nH]c4ccccc34)n2)c(OC)cc1N(C)CCN(C)C` the Potency [1] was “inactive”, the Potency [2] was “inactive” and the Potency [3] was “inactive”. For the same compound, the Potency [4] was 1.68 µM (active) and the Potency [5] was “inactive”.
For `CC(=O)OC1C(OC(=O)c2ccccc2)C2C(C)(C)CC(=O)CC2(C)C23CCC(C)(C2)C(O)CC13` (stereo not given), the Potency [1] was “inactive”, the Potency [2] was “inactive” and the Potency [3] was “inactive”. The Potency [4] was “inactive” and the Potency [5] was “inactive”.
`CC1OC(OC2C(C)OC(OC3C(OC(=O)C45CCC(C)(C)CC4C4=CCC6C7(C)CCC(OC8OC(C(=O)O)C(O)C(O)C8OC8OC(CO)C(O)C(OC9OC(C)C(O)C(O)C9O)C8O)C(C)(CO)C7CCC6(C)C4(C)CC5)OC(CO)C(O)C3O)C(O)C2O)C(O)C(O)C1O` (stereo not given) showed an activity, negative = inhibition [1] of -14% [at 9.52 µM], an activity change, negative = inhibition [2] of -14.3% [at 9.73 µM] and an activity change, negative = inhibition [3] of -4.3% [at 11.6 µM]. It also gave an activity change, negative = thiol reactive [4] of 122% [at 11.5 µM] and an activity, negative = inhibition [5] of 2.74% [at 11.6 µM].
